From the supplement of paper PMC11732987, “Enantioselective OTUD7B fragment discovery through chemoproteomics screening and high-throughput optimisation” (Communications Chemistry, 2025)

Columns and labels:
Experiment in all cases: log2 ratio of Biotin-Ahx-Ub-VS probe labelling (fragment/DMSO); higher = less target engagement (more negative = stronger competition), active = hit call of the paper (q ≤ 0.05, log2 ratio ≤ -1)
Conditions in all cases: compound concentration: 200 uM; treatment time: 3 h
[1] = molecular target: T1, OTUD6B (UniProt Q8N6M0)
T1 sequence (whole entry): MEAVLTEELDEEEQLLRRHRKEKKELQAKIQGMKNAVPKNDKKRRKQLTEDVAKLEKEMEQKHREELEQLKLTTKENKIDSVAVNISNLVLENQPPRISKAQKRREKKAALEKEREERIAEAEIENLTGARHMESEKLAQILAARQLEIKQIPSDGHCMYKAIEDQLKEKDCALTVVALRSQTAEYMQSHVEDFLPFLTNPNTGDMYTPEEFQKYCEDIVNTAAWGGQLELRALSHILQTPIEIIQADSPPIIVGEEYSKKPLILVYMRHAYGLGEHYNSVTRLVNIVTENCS
Summary of the method: (§1)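 Fragment (200 µM) or vehicle was incubated for 3 h with triplicate HEK293T lysate samples of 495 µg, which were then treated with Biotin-Ahx-Ub-VS at 0.5 µM final for 1 h. Labelled DUBs were enriched on NeutrAvidin, digested with LysC and trypsin, and analysed by diaPASEF LC-MS/MS. Values are average log2 fragment/vehicle ratios from an unpaired t-test on global-median-normalised Spectronaut label-free quantities, using proteins with ≥2 unique peptides.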

[2] = molecular target: T2, OTUD7B (UniProt Q6GQQ9)
T2 sequence (whole entry): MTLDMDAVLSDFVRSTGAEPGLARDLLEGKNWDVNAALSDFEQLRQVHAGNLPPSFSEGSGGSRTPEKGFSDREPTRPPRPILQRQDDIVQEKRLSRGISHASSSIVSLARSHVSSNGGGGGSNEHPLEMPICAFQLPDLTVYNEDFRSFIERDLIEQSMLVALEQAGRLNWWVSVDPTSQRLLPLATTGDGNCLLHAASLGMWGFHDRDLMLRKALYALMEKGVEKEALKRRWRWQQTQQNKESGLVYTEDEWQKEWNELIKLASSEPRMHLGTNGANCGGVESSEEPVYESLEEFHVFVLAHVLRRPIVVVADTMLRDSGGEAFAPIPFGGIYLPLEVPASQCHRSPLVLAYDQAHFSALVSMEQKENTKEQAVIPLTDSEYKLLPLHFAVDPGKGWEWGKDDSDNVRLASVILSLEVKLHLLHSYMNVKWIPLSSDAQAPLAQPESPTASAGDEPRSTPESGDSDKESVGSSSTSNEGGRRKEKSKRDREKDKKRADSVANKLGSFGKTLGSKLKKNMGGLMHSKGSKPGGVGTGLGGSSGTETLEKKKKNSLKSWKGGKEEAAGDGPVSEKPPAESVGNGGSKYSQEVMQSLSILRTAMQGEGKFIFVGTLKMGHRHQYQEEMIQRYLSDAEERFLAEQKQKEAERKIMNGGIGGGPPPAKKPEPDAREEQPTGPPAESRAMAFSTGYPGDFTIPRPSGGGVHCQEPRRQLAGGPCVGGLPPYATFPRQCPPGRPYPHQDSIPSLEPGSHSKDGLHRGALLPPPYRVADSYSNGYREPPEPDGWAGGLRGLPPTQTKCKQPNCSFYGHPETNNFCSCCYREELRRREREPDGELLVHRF
Summary of the method: as §1

[3] = molecular target: PRPF8 (UniProt Q6P2Q9)
Summary of the method: as §1

[4] = molecular target: T3, PSMD7 (UniProt P51665)
T3 sequence (whole entry): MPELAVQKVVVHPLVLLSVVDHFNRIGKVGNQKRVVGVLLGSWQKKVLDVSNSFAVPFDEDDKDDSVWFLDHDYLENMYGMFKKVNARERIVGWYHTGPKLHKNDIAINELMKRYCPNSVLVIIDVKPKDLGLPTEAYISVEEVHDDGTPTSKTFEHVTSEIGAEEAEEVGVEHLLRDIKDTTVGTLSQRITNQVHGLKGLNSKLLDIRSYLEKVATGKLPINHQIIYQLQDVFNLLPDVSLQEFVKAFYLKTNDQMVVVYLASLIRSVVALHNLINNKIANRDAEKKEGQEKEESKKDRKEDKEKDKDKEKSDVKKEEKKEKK
Summary of the method: as §1

[5] = molecular target: UCHL1 (UniProt P09936)
UCHL1, sequence (P09936 whole entry, looked up): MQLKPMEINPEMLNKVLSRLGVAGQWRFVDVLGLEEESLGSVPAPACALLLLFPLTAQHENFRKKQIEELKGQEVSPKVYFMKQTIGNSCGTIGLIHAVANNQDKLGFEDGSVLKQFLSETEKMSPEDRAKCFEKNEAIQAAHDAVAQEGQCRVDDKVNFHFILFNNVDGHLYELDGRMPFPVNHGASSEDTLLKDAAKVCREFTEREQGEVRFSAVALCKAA
Summary of the method: as §1

[6] = molecular target: T4, UCHL3 (UniProt P15374)
T4 sequence (whole entry): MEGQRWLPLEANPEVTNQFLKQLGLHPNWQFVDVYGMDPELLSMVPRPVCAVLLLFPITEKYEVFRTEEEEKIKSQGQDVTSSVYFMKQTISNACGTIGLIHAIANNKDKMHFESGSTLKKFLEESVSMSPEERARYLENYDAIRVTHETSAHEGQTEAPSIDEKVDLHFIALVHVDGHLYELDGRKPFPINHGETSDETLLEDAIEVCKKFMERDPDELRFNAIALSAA
Summary of the method: as §1

[7] = molecular target: T5, UCHL5 (UniProt Q9Y5K5)
T5 sequence (whole entry): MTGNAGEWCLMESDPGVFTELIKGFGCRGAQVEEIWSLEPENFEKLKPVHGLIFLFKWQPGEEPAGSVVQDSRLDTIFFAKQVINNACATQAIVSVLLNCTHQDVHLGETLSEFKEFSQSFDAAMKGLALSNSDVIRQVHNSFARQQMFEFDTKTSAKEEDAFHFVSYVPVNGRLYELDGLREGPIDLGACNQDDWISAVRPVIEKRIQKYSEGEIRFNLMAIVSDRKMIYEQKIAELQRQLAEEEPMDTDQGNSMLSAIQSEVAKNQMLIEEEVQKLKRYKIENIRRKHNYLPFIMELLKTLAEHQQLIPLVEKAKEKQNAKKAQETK
Summary of the method: as §1

[8] = molecular target: USP10 (UniProt Q14694)
USP10, sequence (Q14694 whole entry): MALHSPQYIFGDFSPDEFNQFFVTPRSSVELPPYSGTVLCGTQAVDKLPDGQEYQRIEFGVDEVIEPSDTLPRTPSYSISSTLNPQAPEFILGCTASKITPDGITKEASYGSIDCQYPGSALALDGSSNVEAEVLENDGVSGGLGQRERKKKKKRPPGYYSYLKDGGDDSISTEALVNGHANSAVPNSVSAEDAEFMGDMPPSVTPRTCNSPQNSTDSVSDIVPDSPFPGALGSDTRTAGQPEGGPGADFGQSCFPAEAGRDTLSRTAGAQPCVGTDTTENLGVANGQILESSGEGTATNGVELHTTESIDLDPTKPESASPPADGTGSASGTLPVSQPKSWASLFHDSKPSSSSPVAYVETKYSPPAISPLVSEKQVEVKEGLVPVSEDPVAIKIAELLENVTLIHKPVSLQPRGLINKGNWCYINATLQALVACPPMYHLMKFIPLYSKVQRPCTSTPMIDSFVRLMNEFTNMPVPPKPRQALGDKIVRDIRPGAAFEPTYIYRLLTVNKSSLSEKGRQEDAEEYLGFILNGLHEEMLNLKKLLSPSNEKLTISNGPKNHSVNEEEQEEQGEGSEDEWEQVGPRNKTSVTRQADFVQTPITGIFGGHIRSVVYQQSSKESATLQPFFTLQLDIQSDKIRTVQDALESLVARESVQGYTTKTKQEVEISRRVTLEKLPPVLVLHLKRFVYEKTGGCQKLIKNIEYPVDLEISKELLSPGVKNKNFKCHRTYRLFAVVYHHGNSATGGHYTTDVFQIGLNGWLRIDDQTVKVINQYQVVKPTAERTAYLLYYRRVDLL
Summary of the method: as §1

[9] = molecular target: T6, USP15 (UniProt Q9Y4E8)
T6 sequence (whole entry): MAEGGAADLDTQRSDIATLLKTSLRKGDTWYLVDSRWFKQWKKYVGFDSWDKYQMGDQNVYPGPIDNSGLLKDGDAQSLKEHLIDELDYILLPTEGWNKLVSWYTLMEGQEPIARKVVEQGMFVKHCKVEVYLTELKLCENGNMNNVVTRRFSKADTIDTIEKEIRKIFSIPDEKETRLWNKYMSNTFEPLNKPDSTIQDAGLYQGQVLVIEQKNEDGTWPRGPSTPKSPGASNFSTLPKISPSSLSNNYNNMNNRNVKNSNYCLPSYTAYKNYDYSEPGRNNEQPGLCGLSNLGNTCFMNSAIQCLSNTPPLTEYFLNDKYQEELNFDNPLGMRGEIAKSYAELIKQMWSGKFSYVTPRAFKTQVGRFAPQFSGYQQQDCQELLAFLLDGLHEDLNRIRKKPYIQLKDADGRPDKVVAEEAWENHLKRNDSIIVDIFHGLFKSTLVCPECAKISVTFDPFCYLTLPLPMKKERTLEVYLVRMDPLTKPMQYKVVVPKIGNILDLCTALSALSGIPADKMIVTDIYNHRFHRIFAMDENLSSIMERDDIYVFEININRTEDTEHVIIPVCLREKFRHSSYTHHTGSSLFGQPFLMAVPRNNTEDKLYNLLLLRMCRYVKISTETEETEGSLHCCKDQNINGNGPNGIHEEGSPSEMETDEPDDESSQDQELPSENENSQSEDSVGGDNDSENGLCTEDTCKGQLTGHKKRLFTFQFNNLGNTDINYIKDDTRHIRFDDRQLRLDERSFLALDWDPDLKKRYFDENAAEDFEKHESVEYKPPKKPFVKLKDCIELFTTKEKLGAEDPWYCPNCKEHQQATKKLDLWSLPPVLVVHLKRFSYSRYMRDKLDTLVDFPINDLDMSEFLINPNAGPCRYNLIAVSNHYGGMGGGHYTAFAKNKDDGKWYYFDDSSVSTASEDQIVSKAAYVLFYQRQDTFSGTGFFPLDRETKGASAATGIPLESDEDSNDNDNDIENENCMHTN
Summary of the method: as §1

[10] = molecular target: USP16 (UniProt Q9Y5T5)
USP16, sequence (Q9Y5T5 whole entry, looked up): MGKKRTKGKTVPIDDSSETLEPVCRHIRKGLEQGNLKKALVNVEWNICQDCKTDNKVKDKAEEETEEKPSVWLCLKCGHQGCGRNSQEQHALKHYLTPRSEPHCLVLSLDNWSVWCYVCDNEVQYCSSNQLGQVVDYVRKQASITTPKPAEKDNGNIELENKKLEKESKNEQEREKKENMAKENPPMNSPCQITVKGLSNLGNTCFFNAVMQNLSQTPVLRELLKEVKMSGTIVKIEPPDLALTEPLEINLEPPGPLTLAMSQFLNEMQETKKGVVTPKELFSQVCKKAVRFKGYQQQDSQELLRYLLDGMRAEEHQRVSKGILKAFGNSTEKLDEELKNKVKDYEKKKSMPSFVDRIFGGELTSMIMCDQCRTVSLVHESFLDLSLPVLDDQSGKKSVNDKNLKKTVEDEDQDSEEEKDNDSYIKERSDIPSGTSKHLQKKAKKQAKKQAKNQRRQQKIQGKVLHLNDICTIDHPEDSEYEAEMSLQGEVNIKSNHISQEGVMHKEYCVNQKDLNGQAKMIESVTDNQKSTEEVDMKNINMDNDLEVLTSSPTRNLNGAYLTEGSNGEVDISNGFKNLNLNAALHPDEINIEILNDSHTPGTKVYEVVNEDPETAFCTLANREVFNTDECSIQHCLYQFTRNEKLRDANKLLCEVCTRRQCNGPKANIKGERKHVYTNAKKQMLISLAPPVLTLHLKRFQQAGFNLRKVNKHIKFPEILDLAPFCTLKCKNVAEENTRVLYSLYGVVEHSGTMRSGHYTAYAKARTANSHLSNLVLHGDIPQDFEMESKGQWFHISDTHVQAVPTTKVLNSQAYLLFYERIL
Summary of the method: as §1

Measured: log2 ratio of Biotin-Ahx-Ub-VS probe labelling

CN(C(=O)CCl)c1nc2ccccc2s1
inactive: [1] -0.243 | [2] -0.119 | [3] 0.183 | [4] 0.069 | [5] -0.925 | [6] 0.484 | [7] -0.343 | [8] -0.116 | [9] -0.217 | [10] 0.0425
